Experimental data published in the supplement of paper PMC11732987, “Enantioselective OTUD7B fragment discovery through chemoproteomics screening and high-throughput optimisation” (Communications Chemistry, 2025).

The compounds below were run against COPS5 (UniProt Q92905) (assay: log2 ratio of Biotin-Ahx-Ub-VS probe labelling (fragment/DMSO); higher = less target engagement (more negative = stronger competition), active = hit call of the paper (q ≤ 0.05, log2 ratio ≤ -1)). Conditions: compound concentration: 200 uM; treatment time: 3 h.
Sequence of COPS5 (Q92905 whole entry, looked up, the tested form may be a part): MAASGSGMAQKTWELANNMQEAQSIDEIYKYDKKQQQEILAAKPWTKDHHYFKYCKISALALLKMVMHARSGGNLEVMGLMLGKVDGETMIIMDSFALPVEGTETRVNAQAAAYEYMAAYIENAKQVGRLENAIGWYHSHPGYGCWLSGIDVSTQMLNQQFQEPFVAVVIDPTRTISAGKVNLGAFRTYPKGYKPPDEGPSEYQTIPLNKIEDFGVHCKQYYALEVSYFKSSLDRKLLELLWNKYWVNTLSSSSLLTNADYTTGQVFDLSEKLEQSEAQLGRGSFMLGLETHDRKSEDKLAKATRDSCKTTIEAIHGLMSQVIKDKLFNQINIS
Protocol: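 Competitive ABPP in HEK293T cell lysate. Lysates were treated with each chloroacetamide fragment at 200 µM for 3 h, then with Biotin-Ahx-Ub-VS (0.5 µM, 1 h), NeutrAvidin-enriched and analysed by diaPASEF LC-MS/MS. Protein LFQ was median-normalised; average log2 ratio is fragment/DMSO from an unpaired t-test (n=3 treated, n=44 DMSO). Hits: q ≤ 0.05, log2 ratio ≤ -1, unique peptides ≥ 2.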

log2 ratio of Biotin-Ahx-Ub-VS probe labelling, inactive:
Cc1cccc(NC(=O)CCl)c1C -0.347
Cc1ccc(-c2nnc(C)[nH]2)c(NC(=O)CCl)c1 0.151
O=C(CCl)N1CCC(c2nc3ccccc3o2)CC1 -0.0083
CCC1c2ccsc2CCN1C(=O)CCl (stereo not given) -0.188
O=C(CCl)Nc1ccc2c(c1)OC(F)(F)O2 -0.156
O=C(CCl)N1CCCN(C(=O)c2ccc(Cl)cc2)CC1 0.0384
Cc1cc(NC(=O)CCl)n(-c2ccccc2)n1 -0.0499
CCN(C(=O)CCl)C1CCS(=O)(=O)C1 (stereo not given) -0.0629
Cl.O=C(CCl)N1CC(c2ccc(Br)cn2)C1 -0.0867
Cc1ccc(N2CCC(NC(=O)CCl)C2=O)cc1 (stereo not given) -0.0995
O=C(CCl)Nc1ccc(F)cc1F -0.115
Cl.O=C(CCl)N1CCN(Cc2ccccc2)CC1 -0.0604
O=C(CCl)N1c2ccccc2NC(=O)C12CCCC2 0.325
O=C(CCl)NCC1(c2ccccc2)CC1 0.0827
Cc1ccccc1CN(C)C(=O)CCl 0.0682
O=C(CCl)NC1CCS(=O)(=O)c2ccccc21 (stereo not given) 0.159
O=C(CCl)NCCC1=CCCCC1 0.0168
O=C(CCl)NCc1ccc(Cl)cc1 -0.152
COc1cc(Cl)c(C)cc1NC(=O)CCl -0.0677
Cn1cc(CN(Cc2ccc(Cl)cc2)C(=O)CCl)cn1 -0.179
NC(=O)C1CCCCN1C(=O)CCl (stereo not given) 0.234
O=C(CCl)N1CC=C(c2c[nH]c3ccccc23)CC1 -0.0638
CCN(C(=O)CCl)C1CCCCC1 0.0876
O=C(CCl)Nc1nnc(CC(F)(F)F)o1 0.149
Cl.Cn1c(CNC(=O)CCl)nc2cccnc21 0.0916
O=C(CCl)Nc1ccc(F)cc1Cl -0.284
Cc1ccc(C(=O)NCCNC(=O)CCl)cc1 -0.05
Cl.Cn1ncc2c1CCCC2NC(=O)CCl (stereo not given) -0.0371
Cc1ccc(N(CCC#N)C(=O)CCl)cc1C 0.127
O=C(CCl)N1CCC(C(=O)N2CCCC2)CC1 -0.223
CN(C)S(=O)(=O)c1ccccc1CNC(=O)CCl 0.197
CN(CCC(O)c1ccc(Br)cc1)C(=O)CCl (stereo not given) -0.266
N#Cc1cnn(-c2ccccc2)c1NC(=O)CCl -0.123
O=C(CCl)Nc1ccccc1C(F)(F)F 0.00522
Cc1cnc2[nH]cc(CCNC(=O)CCl)c2c1 0.199
Cl.O=C(CCl)N1CCC(n2nc3ccccc3n2)CC1 -0.532
O=C(CCl)N1CCN2C(=O)CCC2C1 (stereo not given) 0.141
Cc1ccc(C)c(Oc2ccc(CNC(=O)CCl)cn2)c1.Cl -0.0158
Cc1ccccc1C1(CNC(=O)CCl)CCOCC1 0.211
COc1ccc(Cl)cc1NC(=O)CCl -0.0284
